Sm TGR inh: qHTS Assay for the Inhibitors of Schistosoma Mansoni Peroxiredoxins; Schistosoma mansoni thioredoxin glutathione reductase (TGR), Q962Y6; purified TGR, DTNB reduction, TNB absorbance 405 nm; Potency, µM (top dose mostly 114 µM), for the others: at the highest dose activity change, negative = inhibition, hits mostly inhibitors; 360,000 tested, 3% active; AID 485364, 2010; note: % is set by controls: 0 for no effect and ±100 for the full control effect; nearly all actives have a fitted effect of over 60% in size
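Kinetic colorimetric format: TGR-catalysed, NADPH-driven DTNB reduction monitored via TNB absorbance. Enzyme dispensed at 20 nM; compound exposure 15 min at room temperature before reaction start.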
Pf growth 96h: Primary qHTS for delayed death inhibitors of the malarial parasite plastid, 96 hour incubation | 320,000 tested, 6.9% active | Potency, µM (top dose mostly 28.7 µM), for inactives: at the top dose activity change, negative = inhibition, usual class: inhibitors | AID 504834, 2011 | P. falciparum luciferase reporter growth, 96 h; note: % is set by controls: 0 for no effect and ±100 for the full control effect
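Plates of compound plus infected erythrocytes (2% hematocrit, 0.05% parasitemia final) incubate 96 hours, 37 C, 5% CO2. Detection reagent added; reduced luminescence from the parasites' luciferase reporter flags inhibition.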
Pf growth 48h: Primary qHTS for delayed death inhibitors of the malarial parasite plastid, 48 hour incubation; 310,000 tested, 5.9% active; Potency, µM (doses to about 28.7 µM), without a hit: top-dose activity change, negative = inhibition, most hits filed as inhibitors; P. falciparum luciferase growth in erythrocytes, 48 h; AID 504832, 2011; note: % is set by controls: 0 for no effect and ±100 for the full control effect
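Here the parasites carry a stable luciferase gene and grow inside erythrocytes in Albumax-based RPMI medium with compound for one erythrocytic cycle. Activity is scored as loss of luminescent signal.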
SARS PLP yeast: qHTS of Yeast-based Assay for SARS-CoV PLP; S. cerevisiae expressing SARS-CoV PLpro, growth rescue; Potency, µM (series often up to 32.9 µM), inactives show at the highest dose activity, positive = growth rescue, actives largely listed as activators; 330,000 tested, 0.19% active; calls by dose curve; note: 0% is about no effect; nearly all actives have a fitted effect of over 55% in size
* marks the source's active call; other numbers are inactive results; u = inconclusive; x = not tested or not shown. In the library only some 12% were active in any assay of this set; here they are far more common. Unless noted, calls come from the whole dose curve; as a rule, active = well fitted curve in the direction sought with a large enough effect; inconclusive = small, poorly fitted or top-dose-only effect, or another doubt; inactive = no such curve, though single readings can be large; an effect the other way counts as inactive or inconclusive. Potency is the fitted concentration of half-maximal effect.

SMILES	Sm TGR inh	Pf growth 96h	Pf growth 48h	SARS PLP yeast
O=C(CCCc1ccccc1)Nc1ccc(Br)cc1F	2%	7%	46%	-2%
CCOC(=O)c1c(C=O)c(C)n(Cc2ccc(Cl)cc2)c1C	20%	u	1.9µM*	-27%
CN1C(=O)C(Cc2c[nH]c3ccccc23)C(=O)N(C)C1=O	14µM*	x	-22%	-8%
NC(=O)CC(NC(=O)c1ccccc1)c1ccc(N2CCN(c3ccccc3)CC2)c([N+](=O)[O-])c1 (centres undefined)	-2%	15µM*	-18%	-14%
COc1ccccc1CNC(=O)CCC1N=C2c3ccccc3N=C(SCC(=O)NCCc3ccc(OC)c(OC)c3)N2C1=O (centres undefined)	-13%	x	x	x
CNCCCCOc1ccccc1Cc1ccccc1	-3%	17µM*	13µM*	4%
CC(CN1c2ccccc2Sc2ccccc21)N(C)C (centres undefined)	-13%	u	u	0%
COC(=O)c1c(NC(=O)C2COc3ccccc3O2)sc2c1CCN(Cc1ccccc1)C2 (centres undefined)	5%	u	5.2µM*	-35%
O=C(CSc1nncn2c1cc1sccc12)Nc1ccc(Br)cc1F	1%	x	x	x
CCOc1cc(C=C2C(=O)NC(=O)NC2=O)cc([N+](=O)[O-])c1O	x	-20%	-8%	1%
COC(=O)c1ccc(NC(=O)C2CCN(C(=O)c3ccc(F)cc3)CC2)cc1	-2%	x	x	x
O=C(Nc1cccc(-n2cccn2)c1)C1CCCN(Cc2cc3ccccc3[nH]2)C1 (centres undefined)	u	-30%	u	-3%
CC(C)C[C@@H](CN=[N+]=[N-])N1CCN(Cc2ccccc2)CCC1=O	0%	u	22%	-1%
COc1ccc2c(c1)c1c(c(=O)n(-c3ccccc3C)c(=O)n1Cc1cccc(C(F)(F)F)c1)n2C	-1%	x	x	x
COc1cccc(NC(=O)c2cccc(C)c2[N+](=O)[O-])c1	x	u	73%	1%
CC(C)n1nnnc1SCC(=O)N(C)C1CCS(=O)(=O)C1 (centres undefined)	x	x	x	13%
O=C(Cn1c(=O)n(Cc2ccc(F)cc2)c(=O)c2sc3ccccc3c21)Nc1ccc(F)cc1F	9%	x	x	x
Cc1cc(C)c(C#N)c(SCCS(=O)(=O)c2ccc(C(C)(C)C)cc2)n1	8%	x	7.4µM*	-1%
Nc1c(C(=O)Nc2ccc(F)cc2)nnn1-c1cccc(C(F)(F)F)c1	-1%	9.3µM*	14%	1%
CC(C)n1cc(/C=N/Nc2ccc(Cl)c(C(=O)O)c2)c2ccccc21	-21%	16%	131%	-3%
CCN(CC)C(=O)c1[nH]cnc1C(=O)N[C@H](C)c1ccccc1	4%	27%	70%	-8%
O=C(CCn1cccn1)Nc1ccc2c(c1)OCO2	8%	0%	-3%	5%
O=S(=O)(c1ccc(Br)cc1)N1CCN(c2ccccc2)CC1	65%	-17%	10µM*	-3%
COc1cccc(NC(=O)Cc2nc(-c3ccccc3)sc2-c2ccc(C)cc2)c1	0%	10µM*	u	-29%
Nc1nc(Nc2ccccc2)nc(NCc2ccco2)c1[N+](=O)[O-]	-12%	u	u	-6%
CCN1CCN(c2ccc(NC(=O)c3ccc(Cl)c(S(=O)(=O)N4CCCC4)c3)cc2)CC1	-10%	u	10µM*	1%
CN(C(=O)CSc1nnc(-c2ccccc2F)n1N)C1CCCCC1	-20%	-26%	-21%	2%
COc1cc(NC(=O)CCCN2C(=O)CCn3nc(-c4cn(C)c5ccccc45)cc32)cc(OC)c1	0%	x	x	x
CC1(C)CC(O)C(C)(C)N1O (centres undefined)	-4%	13µM*	80%	5%

Screening results from PubChem.
